This is an account of results in PubChem BioAssay.

Values joined by “and” are separate entries in the source; they are usually repeats but may differ in a detail not shown here. Equal entries are not always repeated. Unmarked numbers belong to inactive results. Active and inactive are the calls of the source.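 The calls were made as follows: active = inhibition at or above 50% relative to wild type and mutant plate controls; inactive = inhibition below 50%.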

A short description of the assay: inhibitors of Chlamydomonas gravitaxis, primary screen, whole organism, Chlamydomonas reinhardtii, WT vs cilia-less mutant, absorbance, 96-well (AID 463189).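 Also: 0% = wild type cc124 cells in DMSO and 100% = ciliumless bld1 mutant cells.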 The settings on record: OD600 absorbance, 2 days, at 10 µM, active compounds read high.
For orientation: inhibition means the relative decrease from the control value, in per cent. For the compound `CCN1C[C@]2(C)CC[C@H](O)[C@@]34C5C[C@@H]6[C@@H](OC)C[C@@](O)(C5[C@H]6O)[C@@H](CC23)C14` (stereo partly drawn), the inhibition is 7.34%. With `CCCCc1ccc(C(=O)O)nc1` the figure was -11.3%; with `N#CC(C#N)=Cc1ccc(O)c(O)c1`, 1.54%. The figure for `O=P1(N(CCCl)CCCl)NCCCO1` (stereo not drawn) is -0.869%. The figure for `c1ccc(C2CC2)c(OCC2=NCCN2)c1` is 3.8%. As for `CC(N)C(=O)OC(C)(C)Cc1ccc(Cl)cc1` (stereo not drawn), the inhibition is -6.83%. The figure for `COC(=O)[C@@H](N)CCCN=C(N)N[N+](=O)[O-]` is -4.62%. With `NCC(CP(=O)(O)O)c1ccc(Cl)cc1` (stereo not drawn) the figure was -3.38%; with `NC1CC1c1ccccc1` (stereo not drawn), 9.58%. In the case of `C=CCN1CC[C@]23CCCCC2[C@H]1Cc1ccc(O)cc13` (stereo partly drawn), the inhibition is 7.64%. Turning to `Clc1ccc(N2CC3CCC(C2)N3)nn1`, the inhibition is 1.03%. With `NN=C(N)N` the figure was 15.6% and 6.1%. The figure for `CCCN(CCC)C1CCc2cccc(O)c2C1` (stereo not drawn) is 1.17%; for `COc1ccc2[nH]c3c(c2c1)CCNC3` it is -4.14%.

Regarding `Ic1ccccc1CNC1C2CCN(CC2)C1C(c1ccccc1)c1ccccc1` (stereo not drawn), the inhibition was 75.8% (active).

For `C[C@H]1C2Cc3ccc(O)cc3C1(C)CCN2CC1CC1` (stereo partly drawn), the inhibition is 8.28%.

Take `C#CCN[C@H](C)Cc1ccccc1`: the inhibition is 20.4%. With `C[C@@H]1O[C@H](C[N+](C)(C)C)CS1` the figure was 4.65%. With `NCC(O)c1cc(O)c(O)cc1F` (stereo not drawn) the figure was 1.21%. The figure for `CC12CCC3C(CCC4=C(O)C(=O)CCC43C)C1CCC2=O` (stereo not drawn) is 12.9%; for `CC(C)(O)[C@@H]1[C@H]2OC(=O)[C@@H]1[C@]1(O)C[C@H]3O[C@]34C(=O)O[C@H]2[C@]14C` (tested in a mixture with another compound) it is -1.93%; for `NC(=O)c1ccc(OCC(O)CN2CC=C(c3ccc(F)cc3)CC2)cc1` (stereo not drawn) it is -9.43%.

With `NCCc1ccc(S(=O)(=O)F)cc1`, the inhibition was 0.651%. The figure for `C[C@]12Cc3cn4c(nc3C=C1CCC1C2CC[C@@]2(C)[C@H]1CC[C@@]2(O)C#N)nc1ccccc14` (stereo partly drawn) is 72.1% (active). With `c1ccc(CCCN2CCN(CCOC(c3ccccc3)c3ccccc3)CC2)cc1` the figure was 20%; with `O=[N+]([O-])c1ccc2nc(N3CCNCC3)ccc2c1`, 14.2%. With `NCC#Cc1ccccc1` the figure was 1.68%. For `C[N+]1(C)CCC(OC(=O)C(c2ccccc2)c2ccccc2)CC1`, the inhibition was -7.08%. Consider `Nc1ccc(CCN2CCN(c3cccc(C(F)(F)F)c3)CC2)cc1`, for which the inhibition is 40.5%.

In the case of `Cn1cnc(CCN)c1`, the inhibition was 3.08%.

For the compound `NCCCP(=O)(O)O`, the inhibition is 13.9%. With `CCCC[N+]1(C)C2CC(OC(=O)[C@H](CO)c3ccccc3)CC1C1OC12` (stereo partly drawn) the figure was -7.48%; with `Cc1o[nH]c(=O)c1CC(N)C(=O)O` (stereo not drawn), 5.41%; with `Cc1ncc(CNC(=O)N(CCCl)N=O)c(N)n1`, 3.94%. With `CC(C)(C)NCC(O)c1ccccc1Cl` (stereo not drawn) the figure was 8.05%; with `CCCCCCCCC(=O)NCc1ccc(O)c(OC)c1`, 12.3%; with `CCS(=O)(=O)Nc1cccc(C(=C2CCCCC2)c2cnc[nH]2)c1`, 2.69%. With `Cc1nccc2c1[nH]c1ccccc12` the figure was 10.4%.
